ssDAF12 agonist = S. stercoralis DAF-12 nuclear receptor activators, primary screen, cell-based, luminescence, HEK293, GRIP1 co-expression, lit1-tk-luc. Nuclear hormone receptor DAF-12 (Strongyloides stercoralis). HEK293 ssDAF-12/GRIP1 lit1-tk-luc reporter; % of 3 µM dafachronic acid response. AID 652126, 2013. hit rate 1% among 370,000. activation, % at 6.8 µM;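 active = activation above the mean over all tested compounds plus 3 SD, cut at about 0.9% in these data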
hcDAF-12 act = H. contortus DAF-12 nuclear receptor activators, primary screen, cell-based, luminescence, HEK293, lit1-tk-luc reporter; hit rate 1.4% among 370,000; activation, % at 6.8 µM; HEK293 hcDAF-12 lit1-tk-luc reporter; 0% DMSO, 100% Δ7-dafachronic acid;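 active = activation above the mean of all tested compounds plus 3 SD, cut at about 5.5% in these data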
DAX1 inh-1 = DAX1 (NR0B1) inhibitors, primary screen, cell-based, HEK293, Gal4-DAX1, luciferase luminescence. HEK293 Gal4-DAX1 luciferase reporter. inhibition, % at 6.75 µM. hit rate 0.99% among 340,000. AID 504766, 2011;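 active = inhibition above the mean over all tested compounds plus 3 SD, cut at about 4.2% in these data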;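 also: inhibition shows as a rise in luminescence from relieved DAX1 repression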
Target sequence (P51843 207-470 limits assumed): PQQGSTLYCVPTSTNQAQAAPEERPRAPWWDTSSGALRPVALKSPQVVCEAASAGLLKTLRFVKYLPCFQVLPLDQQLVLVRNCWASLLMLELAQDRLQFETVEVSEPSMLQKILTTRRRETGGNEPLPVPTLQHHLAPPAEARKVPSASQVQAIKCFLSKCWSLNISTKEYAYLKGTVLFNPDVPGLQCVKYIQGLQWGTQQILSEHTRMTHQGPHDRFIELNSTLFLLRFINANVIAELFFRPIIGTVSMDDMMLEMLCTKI
hgDAF-12 ag = H. glycines DAF-12 receptor agonists, primary screen, cell-based, luminescence, HEK293, GAL4 fusion, UAS-luciferase. HEK293 GAL4-hgDAF12 UAS-luciferase reporter, agonist luminescence; normalized to butyrate control. AID 687014, 2013. Nuclear hormone receptor DAF-12 (Heterodera glycines), GAL4 fusion. activation, % at 6.8 µM. hit rate 1.8% among 370,000;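 active = activation above a cutoff set at the mean of all screened compounds plus 3 SD, cut at about 10% in these data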
DAX1 inh-2 = DAX1 (NR0B1) inhibitors on StAR promoter, primary screen, cell-based, luminescence, SF-1 (NR5A1), full-length DAX-1 | AID 652010, 2013 | HEK293T StAR-luciferase reporter, SF-1/DAX-1 repression relief | inhibition, % at 6.8 µM | hit rate 1.1% among 370,000;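 active = inhibition above the mean over all tested compounds plus 3 SD, cut at about 3.6% in these data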;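 also: higher inhibition means more luminescence from relief of DAX-1 repression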
LXRb hcDAF ctr = LXR agonists, Gal4 luciferase reporter, confirmation, counter-screen for hcDAF-12 agonist project, cell-based, luminescence, HEK293, H. contortus campaign | shares compounds with hcDAF-12 act | HEK293 Gal4-LXR tk-luc reporter, 24 h; normalized: DMSO 0%, positive control 100% | activation, % at 6.8 µM | 3,400 tested, under 10 active;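 active = mean percent activation of the reporter above a cutoff set as the average over tested compounds plus their standard deviation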
hcDAF12 conf = H. contortus DAF-12 receptor agonists, confirmation, cell-based, luminescence, HEK293, lit1-tk-luc, triplicate; shares compounds with hcDAF-12 act; HEK293 hcDAF-12 lit1-tk-luc reporter; % of Δ7-dafachronic acid response; activation, % at 6.8 µM; hit rate 61% among 3,400; AID 743032, 2013;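 active = mean activation across triplicate tests above the threshold derived from the earlier primary screen, cut at about 5.5% in these data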
Of the large screens only hits and unclear results are named; the others gave an inactive call (follow-up assays come after a bar, where shown). A selection: hits, their analogues and other compounds. The true share with any hit is near 4.1%.

O=C(CN1C(=O)CCSc2ccccc21)Nc1ccc(Cl)c(Cl)c1	none (no result: DAX1 inh-1)
CCOC(=O)Cn1nc(-c2ccc(C)cc2)c2ccccc2c1=O	none
COc1ccc(Cl)cc1C1=NOC2(CCC2)C(=O)N1Cc1ccc(NC(C)=O)cc1	hcDAF-12 act 9.4 (no result: DAX1 inh-1) | LXRb hcDAF ctr inactive | hcDAF12 conf inactive
c1ccc2[nH]c(NN=C3CCCCCC3)nc2c1	none
O=C1C(=C(O)c2ccccc2)C(=O)c2ccccc21	ssDAF12 agonist 2.1, hcDAF-12 act 7.0 | LXRb hcDAF ctr inactive | hcDAF12 conf inactive
COc1ccccc1-c1nnc(SCc2nc3ccccc3s2)n1C	hcDAF-12 act 8.6 | LXRb hcDAF ctr inactive | hcDAF12 conf inactive
CCCn1c(=O)c2ccccc2n2c(SCc3nc4ccccc4s3)nnc12	ssDAF12 agonist 1.1, hcDAF-12 act 9.5, DAX1 inh-2 3.7 | LXRb hcDAF ctr inactive | hcDAF12 conf 7.3
O=C(NC(=S)Nc1ccc(Cl)cc1)c1ccccc1	hcDAF-12 act 8.0, hgDAF-12 ag 13 | LXRb hcDAF ctr inactive | hcDAF12 conf inactive
COc1ccc(CCNCC(O)COc2cccc(C)c2)cc1OC (stereo not given)	none (no result: DAX1 inh-1)
Nc1nn2cc(-c3ccc(Br)cc3)nc2c2ccccc12	ssDAF12 agonist 1.6, hcDAF-12 act 11 | LXRb hcDAF ctr inactive | hcDAF12 conf 14
COc1ccc(OC)c(NC(=O)c2ccc(NC(C)=O)cc2)c1	none
COc1ccc(S[C@]2(C(=O)N3CCCC3)CC(=O)N(c3ccsc3)[C@@H]2c2ccc(OC)cc2)cc1	none (no result: DAX1 inh-1)
CC(=O)Nc1ccc2ccccc2c1	none (no result: ssDAF12 agonist, hcDAF-12 act, hgDAF-12 ag, DAX1 inh-2)
Cc1csc(-c2ccc3cc(Cl)cc(Cl)c3n2)n1	hcDAF-12 act 10 (no result: DAX1 inh-1) | LXRb hcDAF ctr inactive | hcDAF12 conf 11
O=C(Cn1c(-c2cncs2)nc2ccccc21)N1CCCCC1	none (no result: DAX1 inh-1)
COCCCNc1nc2c(-c3ccc(C)cc3)nnn2c2ccccc12	ssDAF12 agonist 3.6, hcDAF-12 act 8.0, hgDAF-12 ag 12 | LXRb hcDAF ctr inactive | hcDAF12 conf 8.0
CCOC(=O)C1=CCN(S(=O)(=O)c2ccccc2Br)C1c1ccc(Cl)cc1 (stereo not given)	none (no result: DAX1 inh-1)
O=C(Nc1ccc(F)cc1)OCc1cn(Cc2cccc(F)c2F)nn1	none (no result: DAX1 inh-1)
CCC(C)[C@H](NC(=O)N1CC(=O)Nc2ccccc21)C(=O)N[C@H](Cc1c[nH]c2ccccc12)C(=O)O (stereo not given in full)	hcDAF-12 act 8.0 | LXRb hcDAF ctr inactive | hcDAF12 conf inactive
O=C(OCC(=O)N1CCN(c2ccccc2)CC1)c1cccc([N+](=O)[O-])c1	none
O=C(O)c1cc(-c2c[nH]c3ccccc23)nc2cc3ccccc3cc12	ssDAF12 agonist 1.6, hcDAF-12 act 8.7 (no result: DAX1 inh-1) | LXRb hcDAF ctr inactive | hcDAF12 conf 9.0
O=C(NCc1cccs1)c1cc(-c2ccccc2)nc2ccccc12	none
CCCOc1ccc(C(=O)Nc2cc(S(=O)(=O)N3CCOCC3)ccc2N2CCN(CC)CC2)cc1OC	none
N#CCC[C@@H]1CC[C@]2(CCCN(S(=O)(=O)c3ccccc3)C2)O1	none (no result: DAX1 inh-1)
COC(=O)[C@H]1C[C@@]2(n3ccc4ccccc43)c3ccccc3N(S(=O)(=O)c3ccccc3)[C@H]2N1C(=O)CNC1CCCCC1	none (no result: DAX1 inh-1)
Clc1cccc(Nc2nc(-c3cccnc3)cs2)c1	ssDAF12 agonist 1.8, hcDAF-12 act 8.9, DAX1 inh-1 5.4, hgDAF-12 ag 11.3 | LXRb hcDAF ctr inactive | hcDAF12 conf 10.7
COc1ccc(-n2ncc3c(NCCCn4ccnc4)ncnc32)cc1	none
C(=N\Nc1ncnc2ccccc12)/c1ccccc1	ssDAF12 agonist 1.3, hcDAF-12 act 8.4, hgDAF-12 ag 15 | LXRb hcDAF ctr inactive | hcDAF12 conf 8.5
Cc1ccc(C(=O)NC2CCCCCCC2)c(Cl)c1	hcDAF-12 act 6.9 | LXRb hcDAF ctr inactive | hcDAF12 conf 8.8
COc1ccc(-c2nc3c4ccccc4ccn3c2Cc2ccccc2)cc1OC	ssDAF12 agonist 2.8, hcDAF-12 act 11.3 (no result: DAX1 inh-1) | LXRb hcDAF ctr inactive | hcDAF12 conf 9.9
CCN(CC)C(=O)CC[C@@H]1CC[C@]2(CCCN(C(=O)c3ccno3)C2)O1	none (no result: DAX1 inh-1)
Cn1nnnc1SCc1csc(Nc2ccccc2)n1	none
COc1cccc(CN[C@@H]2CC[C@@]34CCCN3C(=O)CCC[C@H]4C2)c1	none (no result: DAX1 inh-1, DAX1 inh-2)
COc1ccccc1NC(=O)CSCc1nc2ccccc2[nH]1	hcDAF-12 act 7.0 | LXRb hcDAF ctr inactive | hcDAF12 conf inactive
c1cc(-c2cc3c(o2)CCCC3OCCN2CCOCC2)cs1 (stereo not given)	none (no result: DAX1 inh-1)
Cc1cc(N)n(-c2ccc(C)c(C)c2)n1	hcDAF-12 act 7.1 | LXRb hcDAF ctr inactive | hcDAF12 conf inactive
c1ccc(-c2nc3c(ccc4ccccc43)[nH]2)nc1	hcDAF-12 act 8.9, hgDAF-12 ag 12 | LXRb hcDAF ctr inactive | hcDAF12 conf 8.1
NS(=O)(=O)c1ccc(CCNc2nc3c(-c4cccc(F)c4)nnn3c3ccccc23)cc1	ssDAF12 agonist 1.3, hcDAF-12 act 7.1 | LXRb hcDAF ctr inactive | hcDAF12 conf inactive
O=C(N/N=C/c1ccc(O)cc1)c1cccc(N/N=C/c2ccc(O)cc2)c1	none
C#Cc1ccc([C@@H]2C=C(C(=O)OCC=C)O[C@H](OCCCCO)C2)cc1	none
CCOc1ccc(/C=N/Nc2cc(N3CCOCC3)ncn2)c(O)c1	none
CC(C)c1ccccc1NC(=O)[C@@H]1CCCN1S(=O)(=O)c1cccc2cccnc12	none (no result: DAX1 inh-1, DAX1 inh-2)
O=C(Nc1nc2ccccc2s1)c1cnccn1	hcDAF-12 act 7.5, hgDAF-12 ag 13, DAX1 inh-2 4.0 | LXRb hcDAF ctr inactive | hcDAF12 conf 6.6
COC(=O)[C@]12C[C@H](CC(=O)NCCCCc3ccccc3)C(=O)N(Cc3ccccc3)C1=C[C@H](COCc1ccccc1)O[C@@H]2C	none (no result: DAX1 inh-1)

Screening results (PubChem BioAssay)
